This is a sample that favours compounds with a hit; in the whole collection about 6% have one here.
D3 antag – antagonists of human D3 dopamine receptor; P35462; D3R cells, DiscoveRx beta-arrestin luminescence, antagonist mode; stronger effect = lower value; max response, negative = inhibition, %; hit rate 2.5% among 360,000; AID 652054; in the data active = max response below about -50%; inconclusive = no clear call, values can overlap the other calls
Target sequence (P35462 whole entry, looked up): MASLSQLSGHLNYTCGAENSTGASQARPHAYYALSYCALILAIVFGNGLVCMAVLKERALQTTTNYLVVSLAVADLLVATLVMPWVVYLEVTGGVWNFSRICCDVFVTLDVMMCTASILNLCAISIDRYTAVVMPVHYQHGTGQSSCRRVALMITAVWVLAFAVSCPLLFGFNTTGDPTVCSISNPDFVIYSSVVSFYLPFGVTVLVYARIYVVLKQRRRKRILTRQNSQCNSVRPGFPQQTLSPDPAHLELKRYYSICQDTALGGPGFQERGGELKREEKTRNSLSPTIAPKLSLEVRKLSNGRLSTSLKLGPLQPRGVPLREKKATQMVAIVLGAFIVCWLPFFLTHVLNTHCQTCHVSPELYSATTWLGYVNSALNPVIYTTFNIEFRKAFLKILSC
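Cells plated overnight at 1500 cells/well, then exposed to library compounds with dopamine controls for 90 minutes at 37 degrees C. DiscoveRx reagent added for 30–60 minutes at room temperature; luminescence read, quantitative HTS format.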
D3 ag – D3 dopamine receptor (human) agonism | max activation, % | D3R DiscoveRx beta-arrestin cells, luminescence, 90 min | hit rate 0.58% among 410,000; in the data active = max activation above about 30%
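Agonist-mode cell screen: cells plated at 1500/well and incubated overnight at 37 °C, then exposed to library compounds for 90 min at 37 °C. Detection reagent was added for 30–60 min at room temperature, and luminescence was read.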
D1 antag – blocks dopamine activation of the human D1 receptor; activity change, negative = inhibition, % at 10 µM; AID 504652; hit rate 3.2% among 360,000; HEK293 TREx D1 cells, calcium flux, dopamine EC80; stronger effect = lower value; in the data active = activity change below about -30%
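After overnight tetracycline induction at 30 C, force-coupled D1 HEK293 cells took up a no-wash calcium dye at room temperature. Compounds were added and monitored 180 s, and the response to EC80 dopamine was then recorded.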
D1 agonist – activates the human D1 dopamine receptor. P21728. HEK293 T-REx D1 cells, calcium flux, agonist mode. activation, % at 2 µM. hit rate 1% among 360,000; in the data active = activation above about 30%
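Tetracycline-induced HEK293 TREx D1 cells, force-coupled to calcium signalling, were dye-loaded with a no-wash calcium kit. Compound was pin-added after a 10 s baseline. Fluorescence was read kinetically at 1 cycle/s for 180 s, with calcium rises flagged as agonism.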
D1 PAM – potentiators of human D1 dopamine receptor. potentiation, % at 10 µM. P21728. HEK293 TREx D1 cells, calcium flux, dopamine EC20 potentiation. hit rate 0.036% among 360,000. AID 504651; in the data active = potentiation above about 30%
Each line names hits and unclear results; the compound was inactive in the other large screens; ! = repeats disagree.

COc1ccc(OC)c(/C(O)=C/C(=O)C(=O)Nc2cc(C)ccc2OC)c1	D3 antag -56.6
COc1cc(NC(=O)C2CC(=O)NC3=C2C(=O)CCC3)c(OC)cc1Cl (centres undefined)	D3 ag 39
O=C(NC(c1ccccc1)c1ccc2ccccc2n1)C1CCN(Cc2ccc(Cl)c(Cl)c2)CC1 (centres undefined)	D3 antag -124 (no result: D1 antag, D1 agonist, D1 PAM)
NC(=O)c1cc2cc(Cl)ccc2oc1=O	D3 antag inconclusive
COc1ccc(NC(=O)c2ccc(COc3ccccc3OC)o2)cc1OC	none
COc1cccc(-n2ccnc2SCC(=O)Nc2ccc(Cl)c(Cl)c2)c1	none (no result: D3 antag)
C[C@H](CO)N1C[C@H](C)[C@@H](CN(C)C(=O)Nc2ccc(C(F)(F)F)cc2)Oc2c(NC(=O)Nc3ccc4c(c3)OCO4)cccc2C1=O	none (no result: D1 antag, D1 agonist, D1 PAM)
CCCNC(=O)c1ccc(N2CCC3(CC2)CC(c2cccc(Br)c2)=NO3)c([N+](=O)[O-])c1	D3 antag inconclusive, D1 antag -44
NS(=O)(=O)c1ccc(CCNC(=O)NC23CC4CC(CC(C4)C2)C3)cc1	none (no result: D1 antag)
O=C(Nc1ccc(Oc2cccc(C(F)(F)F)c2)nc1)c1ccco1	D1 antag -41
CC(c1ccccc1)n1c(S(=O)(=O)O)nc2ccccc21 (centres undefined)	none
CCOC(=O)N1CCC(Nc2ncnc3c2cnn3-c2ccc(C)cc2C)CC1	D1 antag -31.1
Cc1ccc(Nc2nccc(N(C)c3ccc4c(C)n(C)nc4c3)n2)cc1S(N)(=O)=O	none (no result: D3 antag, D1 antag, D1 agonist, D1 PAM)
O=c1c2ccccc2[nH]c(=S)n1CCCN1CCN(c2ccccc2F)CC1	D3 antag -99.1, D1 antag -74.7
CCCC(=O)NC1CC(=O)N(c2ccc3c(c2)OCCO3)C1 (centres undefined)	none (no result: D3 antag, D1 antag)
COc1cc(O)c(C(CCN2CCN(c3ccccc3)CC2)c2ccc(N(C)C)cc2)c(OC)c1 (centres undefined)	D1 antag -80
Cc1ccccc1Oc1cc(-n2ncc(Cl)c(Cl)c2=O)ncn1	D3 antag -97.1
COc1ccc(S(=O)(=O)N2CCCCCC2)cc1C(=O)OCC(=O)NC(C)(C)C	D3 ag 38.6
C[N+](C)(C)CC/C=C1/c2ccccc2CSc2ccccc21	none
CCOC(=O)c1ccccc1NC(=O)c1nn(C)c2c1COc1ccccc1-2	none (no result: D3 antag)
CCn1cc2nc(SCc3ccc(F)cc3)n(CCc3ccccc3)c(=O)c2n1	none (no result: D3 antag)
CCN(c1ccc(C)cc1C)S(=O)(=O)c1nnc(NC(=O)c2ccccc2OC)s1	none (no result: D3 antag)
O=C(CSc1nc2ccsc2c(=O)n1NC(=O)c1ccccc1)Nc1nccs1	D3 antag -59
COc1ccc2c(c1)cc1c(=O)n(CC(=O)NCCc3ccccc3)nc(C)n12	none (no result: D3 antag)
C[C@@H]1CN([C@H](C)CO)C(=O)CCCn2nncc2CO[C@@H]1CN(C)C(=O)Nc1ccc2c(c1)OCO2	D3 antag -60.3 (no result: D1 antag, D1 agonist, D1 PAM)
COc1ccc(C(O)c2nc(-c3cccc(F)c3)cs2)cc1 (centres undefined)	none (no result: D1 antag, D1 agonist, D1 PAM)
CCCCOc1ccc(C(=O)CCN2CCCCC2)cc1	D3 antag -56, D1 antag -35
CCOc1ccc(N=c2scc(-c3ccccc3)n2CCO)cc1	none
CCOC(=O)/C(C#N)=C/Nc1ccccc1OC	none
O=C(c1ccccc1)c1ccc(OCCCN2CCCCC2)cc1	D3 antag -83
CN(C)c1ccc(/C=C(/C(=O)c2ccc(Cl)cc2Cl)n2cncn2)cc1	D1 antag -50.1, D1 agonist 200.3
CCOC(=O)COc1c(OC)cc(Cl)cc1C1Nc2ccccc2C(=O)N1c1ccccc1 (centres undefined)	D3 antag -59
CCOc1ccccc1Nc1ncnc2c1cnn2-c1ccc(C)cc1	D1 antag -41 (no result: D3 antag)
COc1ccc(CCNC(=O)C(C)n2nc(C)c3sc4ccccc4c3c2=O)cc1OC (centres undefined)	none (no result: D3 antag)
O=C1/C(=C\c2ccc(Cl)c(Cl)c2)CN(C(=O)CCN2CCOCC2)C/C1=C/c1ccc(Cl)c(Cl)c1	D3 antag -79 (no result: D1 antag, D1 agonist, D1 PAM)
Cc1ccc([C@@H]2CC=C(C(=O)O)[C@H](c3ccc(Cl)cc3)N2S(=O)(=O)c2ccc(C)cc2)cc1	D3 antag inconclusive
CCn1nc(C)c2c(-c3ccccc3)cc(=O)n(C(C)C(=O)Nc3cccc(F)c3)c21 (centres undefined)	none (no result: D3 antag)
COc1ccc(NC(=O)/C(Cl)=C(/Cl)S(=O)Cc2ccccc2)cn1 (centres undefined)	D3 antag -131
Nc1ccc2c3c(cccc13)C(=O)N(c1ccccc1)C2=O	D1 antag -42, D1 agonist 384
CCOC(=O)c1ccc(NC(=S)NCc2ccccc2)cc1	D1 antag -56
CC1SC(=NC(=O)C(C)N2C(=O)c3ccccc3C2=O)NC1=O (centres undefined)	D1 antag -34.1
Cc1ccccc1NC(NC(=O)OCCn1c([N+](=O)[O-])cnc1C)C(Cl)(Cl)Cl (centres undefined)	D3 antag -63, D1 antag -33
C=CCNC(=S)Nc1sc2c(c1C(=O)OCC)CCN(C(=O)OCC)C2	none
O=C(c1ccc(Cl)c(S(=O)(=O)Nc2ccc(F)cc2)c1)N1CCN(c2ccccn2)CC1	D3 ag 38
CC1Cc2ccccc2N1C(=O)Cn1nnc(-c2ccccc2NC(=O)C2CCC2)n1 (centres undefined)	D3 antag -98
Cc1cccc(N2C(=O)c3cccc4c(N)ccc(c34)C2=O)c1	D1 agonist 576
CCCCN(C)CC(O)Cn1cc(/C=C/C(=O)c2ccc(Br)cc2)c2ccccc21 (centres undefined)	D1 antag -57, D1 agonist 126 (no result: D3 antag)
Cc1ccc(NS(=O)(=O)c2cnc(N)nc2)c(C)c1	none (no result: D3 antag)
Cn1c(=O)oc2cc(S(=O)(=O)NC(Cc3ccccc3)C(=O)Nc3ccc(F)c(Cl)c3)ccc21 (centres undefined)	none (no result: D3 antag)
CCc1ccc(NC(=O)CN2C(=O)C(c3ccc(Cl)cc3)=NC23CCCCC3)cc1	none (no result: D3 antag)
O=C(c1ccccc1)N1CCc2cc(CNS(=O)(=O)c3ccc(Cl)s3)ccc21	none (no result: D3 antag)
Cc1cc(Br)cn2c(Cc3cccc(F)c3)c(-c3ccc(F)cc3)nc12	none (no result: D1 antag, D1 agonist, D1 PAM)
O=[N+]([O-])c1ccc(-c2ccc(/C=N/Nc3nc(N4CCCCC4)nc(N4CCCCC4)n3)o2)cc1	D1 agonist 47
COc1ccccc1OCC(=O)Nc1c(C(=O)c2ccc(F)cc2)oc2ccccc12	none (no result: D3 antag)
O=C(N/N=C/c1ccccc1Cl)c1n[nH]c2c1CCCC2	none
COc1ccc(CCC(=O)Nc2c(C)n(C)n(-c3ccccc3)c2=O)cc1	D1 antag -38
CC(C)CCN1CCN(Cc2cccc(C(F)(F)F)c2)CC1CCO (centres undefined)	D3 antag -112.4
COCCCNC(=O)C1CCN(C(=O)c2ccc(-n3ccc4ccccc43)s2)CC1	none (no result: D3 antag)
Cc1ccc(N2CC(NC(=O)C3CCCC3)CC2=O)cc1 (centres undefined)	none (no result: D3 antag, D1 antag)
CCn1cc(C(=O)N[C@H](C(=O)NCCO)C(C)C)c(=O)c2cc3c(cc21)OCO3	D3 ag 50.7
CCO[C@@H]1OC(C(=O)O)=C[C@H](C2CC2)[C@H]1CCCO	none
Cc1ccc(Cl)cc1N1CCN(C(=O)c2ccc3c(c2)N(Cc2ccc(F)cc2)CCS3)CC1	none (no result: D3 antag)
COc1ccc(C2=Nc3ccc(C)cc3C(c3ccccc3)N2CC(=O)NN)cc1 (centres undefined)	D3 antag -105.2

Screens (PubChem)
